Values without a mark were called inactive. Inconclusive results are not listed. The source made the active and inactive calls. Unless noted, the call rests on the fitted dose curve; in most records, active means well fitted curve in the direction sought with a large enough effect in the repeat runs; inconclusive means weak or mixed curves; inactive means no such curve, though single readings can be large; an effect the other way counts as inactive or inconclusive.

The text below walks through data of PubChem BioAssay (Tox21).

Test [1] is described as follows: qHTS RealTime-Glo MT Cell Viability Assay in HEK293 cells - 8 hour (AID 1224887). Further: nearly all actives have a fitted effect of over 50% in size. Further: potency means the concentration at half of the fitted maximal effect. The essentials:
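600 HEK293 cells per well, dispensed already mixed with RealTime-Glo MT reagents. Compound dosing came 5 h later. The same wells were read for luminescence at 0, 8, 16, 24, 32 and 40 h of exposure at 37 C.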

Test [2] in a line: A CellTox Green Cytotoxicity Assay to monitor cytotoxicity in HEK293 cells - 16 hour (AID 1224888). Further: nearly all actives have a fitted effect of over 35% in size. Further: potency means the concentration at half of the fitted maximal effect. The method in brief:
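Dead-cell fluorescence measured kinetically: asymmetric cyanine dye, HEK293, 600 cells/well, 5 h settle, 23 nL cpd/DMSO, 37 C, reads 0–40 h every 8 h.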

Test [3] can be described thus: A CellTox Green Cytotoxicity Assay to monitor cytotoxicity in HepG2 cells - 8 hour (AID 1224890). Further: nearly all actives have a fitted effect of over 45% in size. Further: potency means the concentration at half of the fitted maximal effect. The essentials:
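First, HepG2 cells (600/well) mixed with reagent were plated; second, after 5 h at 37 C they received compounds via pintool; third, fluorescence was measured at 0 h through 40 h at 8 h intervals.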

Test [4] in a line: qHTS assay to identify small molecule antagonists of the estrogen receptor alpha (ER-alpha) signaling pathway using the BG1 cell line in the presence of 0.1 nM 17-beta-estradiol - cell viability counter screen (AID 1259241). Further: nearly all actives have a fitted effect of over 40% in size. The method in brief: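 In this screen, hormone-deprived VM7Luc4E2 cells were seeded at 4,000 per well, dosed with compound and 0.1 nM estradiol final, and incubated 22 hr at 37C and 5% CO2; fluorogenic live-cell protease signal reported viability.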

Test [5] can be described thus: qHTS assay to identify small molecule antagonists of the androgen receptor (AR) signaling pathway using the MDA cell line in the presence of 0.5 nM R1881 - cell viability counter screen (AID 1259242). Further: nearly all actives have a fitted effect of over 45% in size. Further: potency means the concentration at half of the fitted maximal effect. The essentials:
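qHTS format. MDA-kb2 (MMTV-luc, AR/GR responsive) + cpd + 0.5 nM R1881 final, 16 hr 37C/0% CO2 → CellTiter-Fluor 30 min → fluorescence intensity.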
(In general: qHTS replaces the single test concentration by a dilution series.)

Test [6] deals with Androgen receptor (Homo sapiens) (UniProt P10275). Nature of the test: qHTS assay to identify small molecule antagonists of the androgen receptor (AR) signaling pathway using the MDA cell line in the presence of 0.5 nM R1881 (AID 1259243). Further: nearly all actives have a fitted effect of over 50% in size. Further: potency means the concentration at half of the fitted maximal effect. The essentials: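 Antagonist mode quantitative HTS in MDA-kb2 MMTV-luciferase cells, agonist R1881 at 0.5 nM final, 16 hr exposure at 37C and 0% CO2, luminescent detection.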

Test [7] in a line: qHTS assay to identify small molecule HDAC inhibitors (AID 1259364). Further: potency means the concentration at half of the fitted maximal effect.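 Further: wild-type HCT-116 cells with endogenous class I/II HDAC activity; nearly all actives have a fitted effect of over 45% in size.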 The method in brief: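 Quantitative high-throughput format: overnight-seeded HCT-116 cells got compounds for 2 hr at 37C; HDAC-Glo I/II reagent added, 30 min RT, luminescence measured.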
A short description of test [8]: qHTS assay to identify small molecule agonists of the sonic hedgehog signaling (Shh) pathway - cell viability counter screen (AID 1259366). Further: nearly all actives have a fitted effect of over 50% in size. Further: potency means the concentration at half of the fitted maximal effect. The method in brief:
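In quantitative high-throughput format, 3T3 Gli1-Luc cells were exposed to compounds for 24hr and multiplexed for viability using CellTiter-Fluor, incubated 1hr at 37C before the fluorescence read.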

Test [9] is described as follows: qHTS assay to identify small molecule antagonists of the sonic hedgehog signaling (Shh) pathway - cell viability counter screen (AID 1259367). Further: nearly all actives have a fitted effect of over 55% in size. The method in brief:
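CellTiter-Fluor signal in conditioned medium-stimulated 3T3 Gli1-Luc cells, 23 hr compound exposure, 37C.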

Test [10] can be described thus: qHTS assay to identify small molecule agonists of the sonic hedgehog signaling (Shh) pathway (AID 1259368; calls by dose curve;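 further: NIH/3T3-derived 3T3Gli1-Luc cells carrying a stable Gli1-driven firefly luciferase reporter; series mostly up to about 92 µM; nearly all actives have a fitted effect of over 15% in size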). The essentials:
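Quantitative high-throughput format using a Gli1-driven firefly luciferase reporter line derived from NIH/3T3 cells. After a 24 hr compound treatment at 37 C and 5% CO2, luminescence reported Gli1 response element activity.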

Test [11] can be described thus: qHTS assay to identify small molecule antagonists of the sonic hedgehog signaling (Shh) pathway (AID 1259369; calls by dose curve; further: nearly all actives have a fitted effect of over 45% in size; further: potency means the concentration at half of the fitted maximal effect). The essentials:
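Stable Gli1-Luc reporter NIH/3T3 clone; quantitative HTS in stimulated mode with conditioned medium. Luminescence measured after 24hr compound treatment at 37 C.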

Test [12] concerns the target Estrogen receptor beta (Homo sapiens) (UniProt Q92731). Nature of the test: qHTS assay to identify small molecule agonists of the estrogen receptor beta (ER-beta) signaling pathway (AID 1259377; active means well fitted activation curve with a large enough effect in the signal ratio in the repeat runs, not every such curve was filed as active; the % refers to the signal ratio). The method in brief: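 Reporter cells (HEK293T, ER-beta-UAS-bla) receive compounds or DMSO after a 6 hr pre-incubation. They then incubate 16 hr at 37C/5% CO2, and fluorescence from LiveBLAzer B/G substrate is measured after 2 hours at room temperature.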

Test [13] has the same target. Nature of the test: qHTS assay to identify small molecule antagonists of the estrogen receptor beta (ER-beta) signaling pathway (AID 1259378; active means well fitted inhibition curve with a large enough effect in the signal ratio in the repeat runs, not every such curve was filed as active; the % refers to the signal ratio; further: potency means the concentration at half of the fitted maximal effect). The essentials: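 Antagonist mode: compounds added to beta-lactamase reporter HEK293T ER-beta-UAS cells stimulated with E2 (1nM final), 16 hr at 37C. LiveBLAzer B/G FRET substrate, 2 hours room temperature, fluorescence read-out.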

The target in test [14] is Androgen receptor (Homo sapiens) (UniProt P10275). Nature of the test: qHTS assay to identify small molecule agonists of the androgen receptor (AR) signaling pathway in the presence of an antagonist (AID 1259381; calls by dose curve; further: nearly all actives have a fitted effect of over 15% in size). The essentials:
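Reporter-gene luminescence from MDA-kb2 cells exposed 16hr at 37C (0% CO2) to 15-point compound titrations with 3.0uM final nilutamide as AR antagonist.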

The target of test [15] is Estrogen receptor (Homo sapiens) (UniProt P03372). Nature of the test: qHTS assay to identify small molecule antagonists of the estrogen receptor alpha (ER-alpha) signaling pathway using the BG1 cell line in the presence of 0.1 nM 17-beta-estradiol (AID 1259244). Further: nearly all actives have a fitted effect of over 50% in size. The essentials:
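Reporter is a stably transfected luciferase under four estrogen responsive elements in VM7Luc4E2 cells expressing native full-length ER-alpha; inhibition of 0.1 nM (final) 17beta-estradiol-driven signal over 22 h is read by luminescence.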

The nature of test [16]: qHTS assay to identify small molecule agonists of the androgen receptor (AR) signaling pathway in the presence of an antagonist - cell viability counter screen (AID 1259379).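 Further: MDA-kb2 human breast cancer cells carrying an MMTV luciferase reporter; series mostly up to about 92 µM; nearly all actives have a fitted effect of over 25% in size.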 The method in brief: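 Nilutamide-containing (3.0uM final) MDA-kb2 cultures, 3,000 cells/well, were treated with compounds across 15 concentrations. After 16 hr at 37C with no CO2, cell viability was determined by CellTiter-Fluor fluorescence in the luciferase assay wells.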

A short description of test [17]: qHTS assay to identify small molecule agonists of the estrogen receptor beta (ER-beta) signaling pathway - cell viability counter screen (AID 1259380). Further: nearly all actives have a fitted effect of over 30% in size. Further: potency means the concentration at half of the fitted maximal effect. The essentials:
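Steps: plate ER-beta-UAS-bla HEK293T cells, rest 6 hr; add compounds in DMSO; incubate 16 hr at 37C, 5% CO2; add FRET substrate 2 hr; add CellTiter-Glo, wait 30 min at room temperature; read luminescence.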

Test [18] in a line: qHTS RealTime-Glo MT Cell Viability Assay in HepG2 cells - 0 hour (AID 1224889). Further: nearly all actives have a fitted effect of over 50% in size. The essentials: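 qHTS, HepG2, 600 cells/well, RealTime-Glo (NanoLuc + prosubstrate) added with cells; 5 h preincubation; DMSO compound addition; 37 C; luminescence at 0/8/16/24/32/40 h.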
A short description of test [19]: qHTS assay to identify small molecule HDAC inhibitors - cell viability counter screen (AID 1259365). The essentials:
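Measured quantity is CellTiter-Glo luminescence from wild-type HCT-116 cells after compound incubation of 2hr at 37C, 5% CO2; reagent developed 30min at room temperature.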

The nature of test [20]: qHTS assay to identify small molecule phospholipidosis (PLD) inducers (AID 1259344; active means well fitted curve in the direction sought with a large enough effect; an effect the other way counts as inactive or inconclusive). The essentials:
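Accumulated phospholipid, stained red by LipidTOX during 24 h compound treatment of HepG2 cells at 37 C, is quantified from images as pit number and intensity, normalised per cell using Hoechst-stained nuclei.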

Estrogen receptor beta (Homo sapiens), sequence (Q92731 whole entry, looked up): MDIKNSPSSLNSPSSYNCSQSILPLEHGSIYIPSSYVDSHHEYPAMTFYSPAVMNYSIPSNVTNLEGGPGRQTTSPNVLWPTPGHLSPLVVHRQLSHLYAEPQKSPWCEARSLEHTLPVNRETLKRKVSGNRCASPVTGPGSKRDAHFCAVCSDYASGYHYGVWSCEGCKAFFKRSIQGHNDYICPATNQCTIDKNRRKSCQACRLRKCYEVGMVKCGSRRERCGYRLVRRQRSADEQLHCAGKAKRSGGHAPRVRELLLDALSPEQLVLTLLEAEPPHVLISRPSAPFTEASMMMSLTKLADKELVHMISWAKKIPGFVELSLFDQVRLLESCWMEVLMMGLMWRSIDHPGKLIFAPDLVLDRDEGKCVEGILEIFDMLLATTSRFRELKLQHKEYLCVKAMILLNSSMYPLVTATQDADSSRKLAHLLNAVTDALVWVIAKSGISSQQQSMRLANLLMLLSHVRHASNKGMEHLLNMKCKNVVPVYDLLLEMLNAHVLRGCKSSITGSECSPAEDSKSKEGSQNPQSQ
Androgen receptor (Homo sapiens), sequence (P10275 whole entry, looked up): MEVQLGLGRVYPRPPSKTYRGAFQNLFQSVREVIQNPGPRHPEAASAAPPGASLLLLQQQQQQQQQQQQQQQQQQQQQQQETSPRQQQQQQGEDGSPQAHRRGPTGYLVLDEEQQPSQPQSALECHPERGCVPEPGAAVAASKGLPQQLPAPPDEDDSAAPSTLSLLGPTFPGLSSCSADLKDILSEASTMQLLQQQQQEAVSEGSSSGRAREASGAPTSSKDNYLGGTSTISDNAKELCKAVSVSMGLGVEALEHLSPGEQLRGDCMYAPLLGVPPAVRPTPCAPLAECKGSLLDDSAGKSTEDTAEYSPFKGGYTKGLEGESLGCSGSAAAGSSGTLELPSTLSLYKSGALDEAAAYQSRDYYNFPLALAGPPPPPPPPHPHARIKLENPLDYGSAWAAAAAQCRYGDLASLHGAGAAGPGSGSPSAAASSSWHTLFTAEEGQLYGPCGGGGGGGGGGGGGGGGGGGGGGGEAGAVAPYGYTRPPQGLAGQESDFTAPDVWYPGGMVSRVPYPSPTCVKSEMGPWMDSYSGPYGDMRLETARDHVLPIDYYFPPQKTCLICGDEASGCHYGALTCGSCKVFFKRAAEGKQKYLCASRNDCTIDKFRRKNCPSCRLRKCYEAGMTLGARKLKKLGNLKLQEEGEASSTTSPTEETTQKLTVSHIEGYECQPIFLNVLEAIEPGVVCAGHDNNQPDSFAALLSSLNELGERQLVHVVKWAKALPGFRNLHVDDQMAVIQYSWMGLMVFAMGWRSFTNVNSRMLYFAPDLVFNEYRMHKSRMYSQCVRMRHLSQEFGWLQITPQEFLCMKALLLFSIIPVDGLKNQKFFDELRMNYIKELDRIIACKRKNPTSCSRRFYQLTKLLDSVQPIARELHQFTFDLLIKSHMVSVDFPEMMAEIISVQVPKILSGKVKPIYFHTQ
Estrogen receptor (Homo sapiens), sequence (P03372 whole entry, looked up): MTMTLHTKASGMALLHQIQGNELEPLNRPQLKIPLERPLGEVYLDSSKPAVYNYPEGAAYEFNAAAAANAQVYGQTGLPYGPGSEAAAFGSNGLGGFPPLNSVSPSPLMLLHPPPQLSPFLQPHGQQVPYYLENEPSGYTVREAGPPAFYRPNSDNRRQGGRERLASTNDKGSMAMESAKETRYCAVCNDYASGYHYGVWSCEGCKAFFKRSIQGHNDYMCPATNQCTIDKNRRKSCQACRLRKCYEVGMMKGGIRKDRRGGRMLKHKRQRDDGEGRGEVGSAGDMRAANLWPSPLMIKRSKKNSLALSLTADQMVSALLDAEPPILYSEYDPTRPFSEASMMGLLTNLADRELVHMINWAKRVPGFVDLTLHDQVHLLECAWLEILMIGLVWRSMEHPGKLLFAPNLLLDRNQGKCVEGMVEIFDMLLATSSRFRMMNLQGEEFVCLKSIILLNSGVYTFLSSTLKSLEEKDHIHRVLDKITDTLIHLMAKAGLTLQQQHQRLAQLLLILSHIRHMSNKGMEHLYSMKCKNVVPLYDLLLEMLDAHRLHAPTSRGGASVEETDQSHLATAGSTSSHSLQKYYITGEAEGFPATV

On to `CCN(CCC#N)c1ccc(N=Nc2ccc([N+](=O)[O-])cc2)cc1`, for which the Potency result in [1], in test [2], in test [3], in test [4], in test [5] and in test [6] was “inactive” in each case. The Potency entry in test [8], in test [9], in test [10], in test [11], in test [13] and in test [14] was “inactive” each time. Further, in test [7], the Potency is 15.4 µM (active). Further, in test [12], the result was inactive.

As for `Cc1ccc2n[nH]nc2c1`, the Potency result in [1], in test [2], in [3], in test [4], in test [5] and in test [15] was “inactive” in each case. The Potency entry in test [7], in test [8], in test [9], in test [10], in test [11] and in test [13] was “inactive” throughout. Also, the Potency result in [16] and in test [17] was “inactive” throughout. Also, in test [12], the compound was classed as inactive.

Consider `Nc1ccc(Cl)c([N+](=O)[O-])c1`, for which the Potency result in [1], in test [2], in test [18], in test [3], in test [5] and in test [7] was “inactive” throughout. For the same compound, the Potency entry in test [19], in test [10], in [16] and in test [14] was “inactive” each time. Also, in test [6], the Potency was 24.3 µM (active).

With `O=[N+]([O-])c1ccc(O)c2ncccc12`, the Potency result in [1], in test [2], in [18], in test [7], in [19] and in [10] was “inactive” in each case. Besides, the Potency was 9.44 µM (active) in test [5]; 1.88 µM (active) in [8]; 0.531 µM (active) in test [11]; 5.96 µM (active) in test [13]; 0.944 µM (active) in test [17]. In [12], the compound was called inactive.

Consider `Cc1ccc2sc3cccc(C)c3c2c1`, for which the Potency result in test [1], in test [2], in test [3], in [4], in test [5] and in test [7] was “inactive” throughout. Further, the Potency result in test [19], in test [8], in [9], in test [10], in [11] and in test [13] was “inactive” throughout. Moreover, the Potency entry in test [16], in test [17] and in test [14] was “inactive” each time. Also, the Potency in test [6] was 8.63 µM (active). Besides, in test [12], the compound was called inactive.

On to `CCC1(C)C(=O)N(Cl)C(=O)N1Cl` (stereo unspecified), for which the Potency result in [1], in [2], in test [3], in test [4], in test [5] and in test [6] was “inactive” in each case. In addition, the Potency entry in test [15], in test [7], in test [8], in test [9], in test [10] and in [11] was “inactive” each time. For the same compound, the Potency entry in test [13], in test [16], in [17] and in test [14] was “inactive” throughout.

`CN(C/C=C/c1ccccc1)Cc1cccc2ccccc12`: the Potency result in [1], in test [18], in test [5], in [20], in test [7] and in [8] was “inactive” each time. In addition, the Potency result in test [9], in test [10], in test [11] and in test [13] was “inactive” in each case. Further, the Potency in test [2] is 19 µM (active); in test [3], 23.9 µM (active). The compound was called inactive in test [12].

For the compound `CC(Cc1ccc(O)c(O)c1)C(C)Cc1ccc(O)c(O)c1` (stereo unspecified), the Potency in [1] is 43.6 µM (active); in [11], 13.7 µM (active). The Potency result in test [2], in test [18], in test [5], in [7], in test [19] and in [10] was “inactive” in each case.
